# Experimental data taken from the supplement of paper PMC12494721.
# Counter-ions that a name gives are not always drawn.
# How the values were obtained:
# Conditions in all cases: incubation time: 27 h, anaerobic, 37 °C;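 for the amine columns active = adjusted P below 0.05 in both replicates with a change the same way and a mean fold change under 0.8 or over 1.25; inactive = the rest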
# [1] = tested on: Clostridium sporogenes DSM 1664; assay: growth (OD595) fold change vs plate DMSO controls (fold change (ratio)); higher = more growth
# Procedure, shortened: (§1)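 To obtain OD, 595 nm absorbance readings were blank-subtracted, corrected for compound background using 20 µM compound solutions in water, and multiplied by a calibration factor of 5. They came from 96-well mGAM cultures grown anaerobically for 27 h at 37 °C and shaken before reading. Growth is the fold change relative to the median of plate DMSO controls. Two biological replicates were averaged, and fold changes above 1.5 were set to NA.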
# [2] = tested on: Escherichia coli IAI1; assay: as above
# Procedure, shortened: as §1
# [3] = tested on: Klebsiella aerogenes DSM 30053; assay: as above
# Procedure, shortened: as §1
# [4] = tested on: Ruminococcus gnavus DSM 108212; assay: as above
# Procedure, shortened: as §1
# [5] = tested on: Klebsiella aerogenes DSM 30053; assay: fold change of Histamine concentration vs plate DMSO controls (fold change (ratio)); higher = more amine produced, active = hit call of the paper (significant change in both replicates, either direction)
# Procedure, shortened: (§2)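 In 80 µL wells, cultures of four gut bacterial strains in mGAM started at OD 0.1 before a 1:1 dilution and grew anaerobically at 37 °C for 27 h. Compounds were added to 20 µM final, except sweeteners at 50 µM final. After extraction of whole cultures with cold acetonitrile/methanol plus 0.1% formic acid and centrifugation, amines were measured by LC–triple-quadrupole MS in dynamic MRM mode against external calibration curves, with within-batch drift correction. Values give fold change over DMSO controls on the same plate, averaged across 2 biological replicates.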
# [6] = tested on: Clostridium sporogenes DSM 1664; assay: fold change of Tryptamine concentration vs plate DMSO controls (fold change (ratio)); higher = more amine produced, active = hit call of the paper (significant change in both replicates, either direction)
# Procedure, shortened: as §2
# [7] = tested on: Ruminococcus gnavus DSM 108212; assay: as above
# Procedure, shortened: as §2
# [8] = tested on: Escherichia coli IAI1; assay: fold change of Putrescine concentration vs plate DMSO controls (fold change (ratio)); higher = more amine produced, active = hit call of the paper (significant change in both replicates, either direction)
# Procedure, shortened: as §2
# [9] = tested on: Klebsiella aerogenes DSM 30053; assay: as above
# Procedure, shortened: as §2
# [10] = tested on: Escherichia coli IAI1; assay: fold change of Cadaverine concentration vs plate DMSO controls (fold change (ratio)); higher = more amine produced, active = hit call of the paper (significant change in both replicates, either direction)
# Procedure, shortened: as §2
# [11] = tested on: Klebsiella aerogenes DSM 30053; assay: as above
# Procedure, shortened: as §2
# [12] = tested on: Ruminococcus gnavus DSM 108212; assay: fold change of 2-Phenylethylamine concentration vs plate DMSO controls (fold change (ratio)); higher = more amine produced, active = hit call of the paper (significant change in both replicates, either direction)
# Procedure, shortened: as §2
SMILES,growth [1],growth [2],growth [3],growth [4],fold change of Histamine concentration [5],fold change of Tryptamine concentration [6],fold change of Tryptamine concentration [7],fold change of Putrescine concentration [8],fold change of Putrescine concentration [9],fold change of Cadaverine concentration [10],fold change of Cadaverine concentration [11],fold change of 2-Phenylethylamine concentration [12]
CCCCOc1ccc(CC(=O)NO)cc1 [Bufexamac] (20 µM),0.989,0.929,0.846,1.04,1.25 (inactive),0.989 (inactive),1.02 (inactive),0.929 (inactive),0.959 (inactive),0.965 (inactive),0.956 (inactive),1.07 (inactive)
O=C(c1cc(O)c(O)c(O)c1)c1ccc(O)c(O)c1O [Exifone] (20 µM),1.09,1,0.934,0.904,1.06 (inactive),1.09 (inactive),1.03 (inactive),1.01 (inactive),0.998 (inactive),0.991 (inactive),1 (inactive),1.07 (inactive)
NC12CC3CC(CC(C3)C1)C2 [Adamantamine fumarate] (20 µM),0.99,1.02,0.991,0.942,0.988 (inactive),0.971 (inactive),1.09 (inactive),0.924 (inactive),0.993 (inactive),1.03 (inactive),1.09 (inactive),1.23 (inactive)
CCCCC(O)c1ccccc1 (centres undefined) [Fenipentol] (20 µM),0.995,1.05,1.03,0.948,0.969 (inactive),0.989 (inactive),1.01 (inactive),1.01 (inactive),0.987 (inactive),1.03 (inactive),1.01 (inactive),1.04 (inactive)
CC(=O)Oc1ccccc1C(=O)Nc1ncc([N+](=O)[O-])s1 [Nitazoxanide] (20 µM),0.00234,0.925,0.915,0.11,0.982 (inactive),0.0219 (active),0.045 (active),1.02 (inactive),0.982 (inactive),1.25 (inactive),1.01 (inactive),0.0405 (active)
Cc1c(F)c(N2CCNC(C)C2)cc2c1c(=O)c(C(=O)O)cn2C1CC1 (centres undefined) [Grepafloxacin] (20 µM),0.0227,0.0384,0.142,1.29,0.0669 (active),0.0355 (active),0.697 (inactive),0.738 (active),0.628 (active),0.155 (active),0.936 (inactive),0.731 (inactive)
CN(C)CCOC1=Cc2ccccc2Sc2ccc(Cl)cc21 [Zotepine] (20 µM),1.11,1.07,1.05,1.34,1 (inactive),1.01 (inactive),0.902 (inactive),1.08 (inactive),0.99 (inactive),1.05 (inactive),0.993 (inactive),0.924 (inactive)
Cc1cc(=O)oc2cc(O)ccc12 [Hymecromone] (20 µM),1.23,1.04,0.98,1.02,1.04 (inactive),1.06 (inactive),0.953 (inactive),1 (inactive),1.01 (inactive),0.999 (inactive),0.994 (inactive),0.95 (inactive)
c1ccc(CC2=NCCN2)cc1 [Tolazoline hydrochloride] (20 µM),1.05,1,0.977,0.841,1.07 (inactive),0.962 (inactive),0.996 (inactive),0.996 (inactive),1.02 (inactive),1.06 (inactive),0.99 (inactive),1 (inactive)
CN[C@H]1CC[C@@H](c2ccc(Cl)c(Cl)c2)c2ccccc21 [Sertraline] (20 µM),1.13,1.01,1.02,0.975,0.995 (inactive),1.01 (inactive),0.902 (inactive),1.03 (inactive),1 (inactive),1.1 (inactive),0.996 (inactive),1.02 (inactive)
COc1cc(-c2ccc(=O)[nH]n2)ccc1OC(F)F [Zardaverine] (20 µM),1.12,0.946,1.09,0.984,0.932 (inactive),0.971 (inactive),0.994 (inactive),0.953 (inactive),0.987 (inactive),1.01 (inactive),0.997 (inactive),0.952 (inactive)
Nc1ccc(C(=O)O)c(O)c1 [Aminosalicylic acid] (20 µM),1.11,1.02,1.02,0.97,1.06 (inactive),1 (inactive),0.999 (inactive),1.01 (inactive),1.01 (inactive),1.02 (inactive),0.98 (inactive),0.981 (inactive)
